# PubChem BioAssay (EPA / NIEHS)
# Active and inactive are the calls of the source. Rule for the calls: active = hit-call score of the fitted dose curve at least 0.9, where 1 is the maximum; inactive = score below 0.9.
# Test: APR_HepG2_MicrotubuleCSK_24hr: Apredica 24-hour HepG2 Assay for Microtubule CSK Stabilty (AID 2282909)
# Conditions: HepG2 microtubule cytoskeleton imaging, actives raise or lower the signal
# How it was run: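 Fixed HepG2 cells were stained for alpha-tubulin and imaged after 24 hr exposure to ten concentrations spanning 0.39–200 uM in 0.5% DMSO. Signal change was fitted in both directions relative to DMSO; taxol was the positive control.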
Compound,AC50,outcome
N=C(N)c1ccc(OCCCCCOc2ccc(C(=N)N)cc2)cc1,32.6 µM (active),
CCCCC=O,,inactive
O=C1NS(=O)(=O)c2ccccc21,,inactive
OCC(CO)(CBr)CBr,,inactive
CCCCCCCCCCCCOS(=O)(=O)O,,inactive
CCCCCCCCCCCCCCC,,inactive
Cc1[nH]nc2c1N=C(c1ccccc1Cl)c1cc([N+](=O)[O-])ccc1N2,,inactive
CN(Cc1cnc2nc(N)nc(N)c2n1)c1ccc(C(=O)N[C@@H](CCC(=O)O)C(=O)O)cc1,,inactive
CCCCC(CC)C(=O)O (configuration not stated),,inactive

# Test: APR_HepG2_MitoMembPot_24hr: Apredica 24-hour HepG2 Assay for Mitochondrial Membrane Potential (AID 2282911)
# Conditions: imaging, actives raise or lower the signal
# How it was run: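 Cells are dosed for 24 hr across 0.39 to 200 uM with solvent held at 0.5% DMSO. They are then stained with 250 nM MitoTracker Red CMXRos for 30 min, fixed in 3.7% formaldehyde and imaged.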
Compound,outcome,AC50
CS(=O)(=O)c1ccc([C@@H](CC2CCCC2)C(=O)Nc2cnccn2)cc1Cl,inactive,
O=C(c1ccccc1)c1ccccc1,inactive,
N=C(N)c1ccc(OCCCCCOc2ccc(C(=N)N)cc2)cc1,inactive,
CCCCC=O,inactive,
O=C1NS(=O)(=O)c2ccccc21,inactive,
CCCCc1oc2ccccc2c1C(=O)c1cc(I)c(OCCN(CC)CC)c(I)c1,inactive,
OCC(CO)(CBr)CBr,inactive,
CCCCCCCCCCCCOS(=O)(=O)O,inactive,
CCCCCCCCCCCCCCC,inactive,
Cc1[nH]nc2c1N=C(c1ccccc1Cl)c1cc([N+](=O)[O-])ccc1N2,,100 µM (active)
CN(Cc1cnc2nc(N)nc(N)c2n1)c1ccc(C(=O)N[C@@H](CCC(=O)O)C(=O)O)cc1,inactive,
CCCCC(CC)C(=O)O (configuration not stated),inactive,
O=C(CCCN1CCC(O)(c2ccc(Cl)cc2)CC1)c1ccc(F)cc1,inactive,
CN(C)CCOC(c1ccccc1)c1ccccc1,inactive,
CC(=O)Nc1ccc(O)cc1,inactive,

# Test: APR_HepG2_MitoMass_24hr: Apredica 24-hour HepG2 Assay for Mitochondrial Mass (AID 2282912)
# Conditions: high-content imaging, actives raise or lower the signal
# How it was run: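 Endpoint is MitoTracker Red CMXRos (250 nM, 30 min, pre-fixation) intensity from 20x high-content imaging, nuclei located by Hoechst. Human HepG2 cells received ten concentrations from 0.39 to 200 uM in 0.5% DMSO for 24 hr, duplicate wells. Bidirectional fit relative to DMSO.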
Compound,outcome,AC50
CS(=O)(=O)c1ccc([C@@H](CC2CCCC2)C(=O)Nc2cnccn2)cc1Cl,inactive,
O=C(c1ccccc1)c1ccccc1,inactive,
N=C(N)c1ccc(OCCCCCOc2ccc(C(=N)N)cc2)cc1,,30 µM (active)
CCCCC=O,inactive,
O=C1NS(=O)(=O)c2ccccc21,inactive,
CCCCc1oc2ccccc2c1C(=O)c1cc(I)c(OCCN(CC)CC)c(I)c1,,20.7 µM (active)
OCC(CO)(CBr)CBr,inactive,
CCCCCCCCCCCCOS(=O)(=O)O,inactive,
CCCCCCCCCCCCCCC,inactive,
Cc1[nH]nc2c1N=C(c1ccccc1Cl)c1cc([N+](=O)[O-])ccc1N2,,1.09 µM (active)
CN(Cc1cnc2nc(N)nc(N)c2n1)c1ccc(C(=O)N[C@@H](CCC(=O)O)C(=O)O)cc1,inactive,
CCCCC(CC)C(=O)O (configuration not stated),inactive,
O=C(CCCN1CCC(O)(c2ccc(Cl)cc2)CC1)c1ccc(F)cc1,,46 µM (active)
CN(C)CCOC(c1ccccc1)c1ccccc1,inactive,
CC(=O)Nc1ccc(O)cc1,inactive,

# Test: APR_HepG2_p53Act_24hr: Apredica 24-hour HepG2 Assay for p53 Activation (AID 2282913);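 note: p53 protein immunofluorescence averaged per cell in HepG2 with Hoechst nuclei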
# Conditions: high-content imaging, actives raise or lower the signal
# How it was run: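 Human HepG2 liver cells; 24 hr cpd treatment, 0.39–200 uM, 0.5% DMSO final. Fixed in 3.7% formaldehyde, permeabilized with 0.5% Triton X-100, stained with anti-p53/Cy5 plus Hoechst 33342. Six images per well at 20x; gain or loss vs DMSO.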
Compound,outcome,AC50
CS(=O)(=O)c1ccc([C@@H](CC2CCCC2)C(=O)Nc2cnccn2)cc1Cl,inactive,
O=C(c1ccccc1)c1ccccc1,inactive,
CCCCc1oc2ccccc2c1C(=O)c1cc(I)c(OCCN(CC)CC)c(I)c1,,33.5 µM (active)
O=C(CCCN1CCC(O)(c2ccc(Cl)cc2)CC1)c1ccc(F)cc1,,98.3 µM (active)

# Test: APR_HepG2_CellCycleArrest_72hr: Apredica 72-hour HepG2 Assay for Cell Cycle Arrest (AID 2282914)
# Conditions: high-content imaging, actives raise or lower the signal
# How it was run: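 Read-out is Hoechst-stained nuclear DNA content measured by automated fluorescence imaging (20x, six images per well), fitted in both directions relative to DMSO. Human HepG2 liver cells received 0.39–200 uM compound for 72 hr at 0.5% v/v DMSO.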
Compound,AC50,outcome
N=C(N)c1ccc(OCCCCCOc2ccc(C(=N)N)cc2)cc1,4.81 µM (active),
CCCCC=O,,inactive
O=C1NS(=O)(=O)c2ccccc21,,inactive
OCC(CO)(CBr)CBr,,inactive
CCCCCCCCCCCCOS(=O)(=O)O,,inactive
CCCCCCCCCCCCCCC,,inactive
Cc1[nH]nc2c1N=C(c1ccccc1Cl)c1cc([N+](=O)[O-])ccc1N2,0.279 µM (active),
CN(Cc1cnc2nc(N)nc(N)c2n1)c1ccc(C(=O)N[C@@H](CCC(=O)O)C(=O)O)cc1,,inactive
CCCCC(CC)C(=O)O (configuration not stated),,inactive

# Test: APR_HepG2_CellLoss_72hr: Apredica 72-hour HepG2 Assay for Cell Loss (AID 2282915)
# Conditions: high-content imaging
# How it was run: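 Cell number comes from Hoechst 33342-labelled nuclei, imaged at 20x after 3.7% formaldehyde fixation. Dosing was 0.39–200 uM, ten concentrations in duplicate, 0.5% DMSO final, for 72 h. Bidirectional fit relative to DMSO baseline.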
Compound,outcome,AC50
CS(=O)(=O)c1ccc([C@@H](CC2CCCC2)C(=O)Nc2cnccn2)cc1Cl,inactive,
O=C(c1ccccc1)c1ccccc1,inactive,
N=C(N)c1ccc(OCCCCCOc2ccc(C(=N)N)cc2)cc1,,24.2 µM (active)
CCCCC=O,inactive,
O=C1NS(=O)(=O)c2ccccc21,inactive,
CCCCc1oc2ccccc2c1C(=O)c1cc(I)c(OCCN(CC)CC)c(I)c1,,17.2 µM (active)
OCC(CO)(CBr)CBr,inactive,
CCCCCCCCCCCCOS(=O)(=O)O,inactive,
CCCCCCCCCCCCCCC,inactive,
Cc1[nH]nc2c1N=C(c1ccccc1Cl)c1cc([N+](=O)[O-])ccc1N2,,1.49 µM (active)
CN(Cc1cnc2nc(N)nc(N)c2n1)c1ccc(C(=O)N[C@@H](CCC(=O)O)C(=O)O)cc1,inactive,
CCCCC(CC)C(=O)O (configuration not stated),inactive,
O=C(CCCN1CCC(O)(c2ccc(Cl)cc2)CC1)c1ccc(F)cc1,,34.7 µM (active)
CN(C)CCOC(c1ccccc1)c1ccccc1,,90.8 µM (active)
CC(=O)Nc1ccc(O)cc1,inactive,

# Test: APR_HepG2_P-H2AX_72hr: Apredica 72-hour HepG2 Assay for H2AX Phosphorylation (AID 2282916);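 note: phospho-histone H2A.x immunostain intensity per cell marking DNA damage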
# Conditions: imaging, actives raise or lower the signal
# How it was run: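 Phospho-histone H2A.x immunofluorescence, multiplexed with Hoechst and c-Jun, quantified by high-content imaging. Compounds applied to HepG2 for 72 h across ten concentrations (0.39–200 uM, 0.5% DMSO), in duplicate; DMSO baseline.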
Compound,outcome,AC50
CS(=O)(=O)c1ccc([C@@H](CC2CCCC2)C(=O)Nc2cnccn2)cc1Cl,inactive,
O=C(c1ccccc1)c1ccccc1,inactive,
N=C(N)c1ccc(OCCCCCOc2ccc(C(=N)N)cc2)cc1,,25.1 µM (active)
CCCCC=O,inactive,
O=C1NS(=O)(=O)c2ccccc21,inactive,
CCCCc1oc2ccccc2c1C(=O)c1cc(I)c(OCCN(CC)CC)c(I)c1,,75.5 µM (active)
OCC(CO)(CBr)CBr,inactive,
CCCCCCCCCCCCOS(=O)(=O)O,inactive,
CCCCCCCCCCCCCCC,inactive,
Cc1[nH]nc2c1N=C(c1ccccc1Cl)c1cc([N+](=O)[O-])ccc1N2,,19.8 µM (active)
CN(Cc1cnc2nc(N)nc(N)c2n1)c1ccc(C(=O)N[C@@H](CCC(=O)O)C(=O)O)cc1,,0.0391 µM (active)
CCCCC(CC)C(=O)O (configuration not stated),inactive,
O=C(CCCN1CCC(O)(c2ccc(Cl)cc2)CC1)c1ccc(F)cc1,,33 µM (active)
CN(C)CCOC(c1ccccc1)c1ccccc1,,114 µM (active)
CC(=O)Nc1ccc(O)cc1,inactive,
